Screening data as filed in PubChem BioAssay.
An excerpt weighted towards active compounds, which were near 3.3% of everything screened.
PfGluPho inh = PfG6PD (Plasmodium falciparum) enzyme inhibition; PfGluPho enzyme, NADPH resazurin-diaphorase fluorescence; 350,000 tested, 0.78% active; inhibition, % at 20 µM;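 active = inhibition reaching at least a set limit at 20 µM in the primary screen, cut at about 59% in these data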
PRMT1 inh = PRMT1 (human) inhibition, primary screen; Q99873; recombinant PRMT1, activity-based probe fluorescence polarization; inhibition, % at 2.79 µM; 370,000 tested, 1.3% active; AID 652257;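 active = inhibition above about 21% made by adding two undisclosed values, limit read from the data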
Target sequence (Q99873 whole entry, looked up): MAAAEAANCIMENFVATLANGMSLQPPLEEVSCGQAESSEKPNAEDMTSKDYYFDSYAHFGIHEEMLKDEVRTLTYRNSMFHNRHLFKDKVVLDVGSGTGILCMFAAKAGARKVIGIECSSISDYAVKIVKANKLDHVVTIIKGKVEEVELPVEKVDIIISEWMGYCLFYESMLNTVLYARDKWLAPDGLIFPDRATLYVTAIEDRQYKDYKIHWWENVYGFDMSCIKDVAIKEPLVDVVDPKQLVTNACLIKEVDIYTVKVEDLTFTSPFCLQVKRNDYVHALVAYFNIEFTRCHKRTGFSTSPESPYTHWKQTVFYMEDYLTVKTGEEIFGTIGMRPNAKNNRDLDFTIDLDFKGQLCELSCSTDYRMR
M18AAP inhibitor = blocks P. falciparum M18 aspartyl aminopeptidase. recombinant PfM18AAP, H-Glu-NHMec fluorogenic cleavage. inhibition, % at 7.35 µM. 290,000 tested, 1.2% active. AID 1822;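 active = inhibition above the campaign mean inhibition over all tested compounds plus 3 SD, cut at about 28% in these data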
MBD2 DNA inh = inhibitors of human MBD2 binding to methylated oligonucleotide; Q9UBB5; TR-FRET; inhibition, % at 4.4 µM; 370,000 tested, 0.31% active; in the data active = inhibition above about 13%
UHRF1 binding = human UHRF1 methylated DNA binding inhibitors; UHRF1 binding to methylated oligo, TR-FRET; AID 687016; inhibition, % at 4.4 µM; 370,000 tested, 0.75% active; in the data active = inhibition above about 21%;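 note: UHRF1 SRA domain binding a hemimethylated CpG hairpin DNA probe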
PfGluPho conf = confirmation of Plasmodium falciparum G6PD inhibitors; recombinant PfGluPho, NADPH-diaphorase-resazurin fluorescence; inhibition, % at 20 µM; AID 504753; 2,400 tested, 34% active; shares compounds with PfGluPho inh;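 active = inhibition of at least 50% at 20 µM in any single replicate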
Diaphorase 10uM = counter-screen for P. falciparum G6PD inhibitors: diaphorase inhibitors, oxidizers; diaphorase-coupled resazurin reduction, fluorescence, NADPH 10 uM; inhibition, % at 20 µM; shares compounds with PfGluPho inh; AID 504862; 820 tested, 39% active;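 active = average inhibition reaching 50% or more with the compound at 20 µM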;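 note: resorufin red fluorescence formed as diaphorase reduces resazurin using NADPH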
Diaphorase 30uM = inhibits diaphorase or oxidizes, flagging false PfG6PD hits | shares compounds with PfGluPho inh | Diaphorase/resazurin coupled assay, resorufin fluorescence, 30 uM NADPH | inhibition, % at 20 µM | 820 tested, 29% active | AID 504863;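 active = inhibition averaging 50% or more, tested at 20 µM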
Of the large screens only hits and unclear results are named; the others gave an inactive call (follow-up assays come after a bar, where shown).

COc1ccc(C(CNC(=O)c2ccc(-c3cccc(C(F)(F)F)c3)o2)N2CCOCC2)cc1 (stereo not drawn)	none (no result: M18AAP inhibitor)
Cc1cccc(-c2cccc3c4c([nH]c23)[C@@H]2C[C@H](N(C)C(=O)c3ccco3)[C@H]([C@H](C)O)C(=O)N2CC4)c1	none (no result: PfGluPho inh, M18AAP inhibitor)
O=C(Nc1ccc2nc(-c3ccc(Br)o3)[nH]c2c1)c1ccco1	PfGluPho inh 70 | PfGluPho conf inactive
CC(=O)Nc1ccc(NC(=O)CSc2nnc(C)c(=O)n2N)cc1	none
CCCCN(C(=O)c1cccc(N2C(=O)c3ccccc3C2=O)c1)c1c(N)n(CC(C)C)c(=O)[nH]c1=O	none (no result: M18AAP inhibitor)
Cc1ccc(Cc2c(-c3ccc(Cl)cc3)nc3ccc(Cl)cn23)cc1	PfGluPho inh 86 (no result: M18AAP inhibitor) | PfGluPho conf inactive
CCC(C)C(N)C1=NC(C(=O)N[C@@H](CC(C)C)C(=O)N[C@H](CCC(=O)[O-])C(=O)N[C@H](C(=O)N[C@H]2CCCCNC(=O)[C@H](CC(N)=O)NC(=O)[C@@H](CC(=O)[O-])NC(=O)[C@H](Cc3cnc[nH]3)NC(=O)[C@@H](Cc3ccccc3)NC(=O)[C@H]([C@@H](C)CC)NC(=O)[C@@H](CCCN)NC2=O)[C@@H](C)CC)CS1.[Zn+2] (stereo partly drawn)	PfGluPho inh 64 (no result: PRMT1 inh, M18AAP inhibitor, MBD2 DNA inh, UHRF1 binding) | PfGluPho conf inactive
CCCCCC1(C(=O)OCC)CC(CSC(=N)N)OC1=O (stereo not drawn)	none
CCc1ccc[n+](-c2[nH]c(=O)sc2/C=N/N=C(\N)[O-])c1	none
O=C(O)C1Nc2ccc(Br)cc2C2C=CCC12 (stereo not drawn)	none (no result: PRMT1 inh, MBD2 DNA inh, UHRF1 binding)
C(=N\Nc1nc2ccccc2[nH]1)/c1ccccn1	PfGluPho inh 64 | PfGluPho conf 54 | Diaphorase 10uM inactive | Diaphorase 30uM inactive
Cc1ccsc1/C=N/NC(=O)c1sccc1C	none
FC(F)(F)c1cccc(-c2nc3nc(Cl)c(Cl)nc3[nH]2)c1	PfGluPho inh 102 (no result: PRMT1 inh, MBD2 DNA inh, UHRF1 binding) | PfGluPho conf 76 | Diaphorase 10uM 77 | Diaphorase 30uM 57
COc1ccc(Nc2nc(C)c(-c3ccccc3)s2)cc1	PfGluPho inh 76 | PfGluPho conf inactive
CN(C)c1ccc(NC(=O)c2cc3c(=O)n4ccccc4nc3n2C)cc1	PfGluPho inh 62 | PfGluPho conf inactive
O=S(=O)(Oc1ccccc1/C=N/n1cnnc1)c1ccccc1	PfGluPho inh 96 | PfGluPho conf 81 | Diaphorase 10uM 81 | Diaphorase 30uM 63
O=C(CCCOc1ccc(Cl)cc1Cl)N/N=C/c1ccccc1	PfGluPho inh 119 | PfGluPho conf 86 | Diaphorase 10uM 88 | Diaphorase 30uM 71
CC(C)c1ccc(OC[C@@H](O)CN2CCC(C(O)(c3ccccc3)c3ccccc3)CC2)cc1	none (no result: PfGluPho inh, M18AAP inhibitor)
O=C1C=C(c2ccc3[nH]ccc3c2)CCC1	none (no result: M18AAP inhibitor)
COc1cccc(S(=O)(=O)N2C[C@H](O)COC[C@H]3O[C@@H](CC(=O)N4CCN(C)CC4)CC[C@@H]32)c1	none (no result: PfGluPho inh, M18AAP inhibitor)
O=C(Nc1ccc(SC(F)F)cc1)C12CCC(CC1)C2	PfGluPho inh 72 | PfGluPho conf inactive
Cc1ccc(C(=O)NCC(=O)OC2CCCCC2=O)cc1C (stereo not drawn)	none (no result: M18AAP inhibitor)
CCc1nc2ccc(C(=O)Nc3ccc(NC(C)=O)cc3)cn2c1N(C)CCC(C)C	none (no result: PfGluPho inh, M18AAP inhibitor)
O=C(Nc1ccc(C(O)(C(F)(F)F)C(F)(F)F)cc1)c1c(F)cccc1F	none (no result: PfGluPho inh, M18AAP inhibitor)
CN=c1nc(-c2ccccc2)n(-c2ccccc2)s1	PfGluPho inh 121 (no result: M18AAP inhibitor) | PfGluPho conf 111 | Diaphorase 10uM inactive | Diaphorase 30uM inactive
COc1ccc(NC(=O)c2cc3ccccc3cc2O)cc1	PfGluPho inh 70 | PfGluPho conf inactive
Cc1ccc(C(=O)Nc2scc(-c3ccccc3)c2C(=O)O)cc1	PfGluPho inh 105 (no result: M18AAP inhibitor) | PfGluPho conf inactive
COc1ccc(-c2c3c([nH]c(=S)c2C#N)CCC3)cc1	PfGluPho inh 64, PRMT1 inh 23 | PfGluPho conf inactive
CCn1c(N)c(C(=O)NCc2ccc3c(c2)OCO3)sc1=S	PfGluPho inh 74 (no result: PRMT1 inh, MBD2 DNA inh, UHRF1 binding) | PfGluPho conf inactive
O=C(COC(=O)CSc1ccc([N+](=O)[O-])cc1)NCCc1ccccc1	none (no result: M18AAP inhibitor)
COc1cc(C(=O)Nc2scc(-c3ccccc3)c2C(=O)O)cc(OC)c1OC	PfGluPho inh 69 | PfGluPho conf inactive
Cc1ccc(S(=O)(=O)N(C(=O)c2ccncc2)c2ccc(OC(=O)c3ccncc3)c3ccccc23)cc1	PfGluPho inh 74, PRMT1 inh 86 | PfGluPho conf 56 | Diaphorase 10uM inactive | Diaphorase 30uM inactive
Nc1[nH]c(C(=O)c2ccc(Cl)cc2)c(-c2ccc(Br)cc2)c1C(=O)NCc1ccc(Cl)cc1Cl	none (no result: PfGluPho inh, M18AAP inhibitor)
COc1ccc(NCC(=O)N/N=C/C2CCCCC2)cc1	PfGluPho inh 69 | PfGluPho conf inactive
O=c1cc(CSc2nc3cc(Cl)ccc3o2)nc2sccn12	PfGluPho inh 80 | PfGluPho conf inactive
CN1C(=O)c2cc(NC(=O)Cc3cccs3)ccc2OC[C@@H]2O[C@@H](CC(=O)N[C@H]3CCN(Cc4ccccc4)C3)CC[C@@H]21	none (no result: PfGluPho inh, M18AAP inhibitor)
COC(=O)[C@H](C)NC(=O)c1cc2c(cn1)[nH]c1ccccc12	PfGluPho inh 90 | PfGluPho conf 55 | Diaphorase 10uM inactive | Diaphorase 30uM inactive
CCCc1cc(=O)[nH]c(SCC(=O)NC2CCCc3ccccc32)n1 (stereo not drawn)	PfGluPho inh 64 | PfGluPho conf inactive
COc1cc(OC)c(C2Nc3cccc4cccc(c34)N2)c(OC)c1	none
Cc1nc2ccccn2c1-c1ccnn1S(=O)(=O)c1ccc(F)cc1	PfGluPho inh 77 | PfGluPho conf 56 | Diaphorase 10uM inactive | Diaphorase 30uM 59
CNC(=S)N/N=C/c1c(C(=O)OC)cnn1-c1ccc(F)cc1F	PfGluPho inh 68 | PfGluPho conf inactive
COC(=O)C1(F)C(=O)NC(=O)NC1OC (stereo not drawn)	none (no result: PfGluPho inh, M18AAP inhibitor)
CC1=NOC(=O)/C1=C\c1ccc(-c2ccc(Cl)cc2Cl)o1	PfGluPho inh 70 | PfGluPho conf inactive
COc1ccc(CN2C3=N[C@H](c4ccccc4)CC(=O)N3/C(=C\c3ccccc3)C2c2ccco2)c(OC)c1 (stereo partly drawn)	none (no result: PfGluPho inh, M18AAP inhibitor)
Cc1cc(O)cc(=O)n1-c1cc(F)c(F)c(F)c1	none (no result: PfGluPho inh, M18AAP inhibitor)
O=C(Nc1ccccc1)c1cc2ccccc2s1	PfGluPho inh 71 (no result: M18AAP inhibitor) | PfGluPho conf inactive
Clc1ccc(-c2nc3ccc(Cl)cn3c2Cc2ccccc2)cc1	PfGluPho inh 102 (no result: M18AAP inhibitor) | PfGluPho conf inactive
Cc1cc(C)c(S(=O)(=O)/N=C2\C=C(NS(=O)(=O)c3ccccc3)C(=O)c3ccccc32)c(C)c1	none
CN(C)c1cccc2c1c(NC(=O)Nc1ccc(F)cc1F)nn2C	none
Cc1nc2ccccn2c1C(=O)NNC(=S)Nc1ccccc1	none
O=[N+]([O-])c1cccc(C(=Nc2ccccc2Cl)NO)c1	none
O=C(O)c1ccccc1C(=O)c1ccc2c(c1)N(Cc1cccc(F)c1)C(=O)CO2	PfGluPho inh 93 | PfGluPho conf 58 | Diaphorase 10uM 58 | Diaphorase 30uM 52
